{"source": "PubChem BioAssay AID1851", "about": "(National Center for Advancing Translational Sciences (NCATS), 2009)", "note": "Hit rate of the full screen: of about 16,000 compounds, about 5,700 (36%) were called active. Inconclusive results (about 24%) are left out. The list shows a part of the results. A number with no mark means an inactive call. Calls come from the whole dose curve; as a rule, active = well fitted curve in the direction sought with a large enough effect; inconclusive = small, poorly fitted or top-dose-only effect, or effect the other way; inactive = no such curve, though single readings can be large or run the other way. % is set by controls: 0 for no effect and ±100 for the full control effect."}
{"target": "Cytochrome P450 1A2 (Homo sapiens) (UniProt P05177)", "sequence (P05177 whole entry, looked up)": "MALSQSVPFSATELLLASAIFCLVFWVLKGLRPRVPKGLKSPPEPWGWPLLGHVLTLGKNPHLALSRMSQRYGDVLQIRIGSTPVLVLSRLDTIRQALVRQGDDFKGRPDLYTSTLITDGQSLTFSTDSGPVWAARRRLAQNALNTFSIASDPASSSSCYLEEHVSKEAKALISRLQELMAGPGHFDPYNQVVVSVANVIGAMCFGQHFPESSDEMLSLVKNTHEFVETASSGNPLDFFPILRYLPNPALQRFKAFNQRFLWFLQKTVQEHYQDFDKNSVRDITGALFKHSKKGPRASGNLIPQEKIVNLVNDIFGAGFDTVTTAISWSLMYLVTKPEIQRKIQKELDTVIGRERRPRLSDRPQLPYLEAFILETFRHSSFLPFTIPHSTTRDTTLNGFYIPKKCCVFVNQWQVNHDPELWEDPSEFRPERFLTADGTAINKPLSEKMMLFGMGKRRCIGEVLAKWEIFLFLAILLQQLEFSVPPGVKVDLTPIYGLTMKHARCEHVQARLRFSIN", "test": "Cytochrome panel assay with activity outcomes", "conditions": "recombinant CYP, pro-luciferin dealkylation, luminescence, p450-cyp1a2; series mostly up to 57.1 µM"}
{"smiles": "COc1ccccc1/C=C/C=N/N1CCN(Cc2cccc3ccccc23)CC1", "AC50": "7.08 µM (active)"}
{"smiles": "CCC(CC)C(=O)Nc1c2cnn(-c3ccccc3)c2nc(=O)n1-c1ccccc1", "AC50": "inactive"}
{"smiles": "O=C(NNC(=O)C1CCN(S(=O)(=O)c2ccc(Cl)cc2)CC1)c1ccc(Cl)cc1", "AC50": "inactive"}
{"smiles": "C1=C(CN2CCOCC2)COc2c1cccc2OC[C@@H]1CNCCO1", "AC50": "12.6 µM (active)"}
{"smiles": "O=[N+]([O-])c1ccc(/C=N/N/C(=N/c2ccccn2)c2ccccn2)cc1", "AC50": "12.6 µM (active)"}
{"smiles": "CCCNC(=O)c1c(C)cc(=O)oc1C", "AC50": "11.2 µM (active)"}
{"smiles": "CN(C)c1ncc2nc(-c3ccc(F)cc3)c(=O)n(Cc3cccs3)c2n1", "AC50": "1 µM (active)"}
{"smiles": "Cc1cc2nnc(SCC(=O)N3CCN(c4ccccc4)CC3)n2c(N)n1", "AC50": "inactive"}
{"smiles": "CNc1nc(-c2ccccc2C(F)(F)F)nc2ccccc12", "AC50": "0.251 µM (active)"}
{"smiles": "COC(=O)[C@@]1(Cc2ccccc2)[C@H]2c3cc(C(=O)N4CCCC4)n(Cc4ccc(OC)c(OC)c4)c3C[C@H]2CN1C(=O)c1ccccc1", "AC50": "inactive"}
{"smiles": "N#Cc1ccc(C(c2nnnn2C2CCCC2)N2CCC(Cc3ccccc3)CC2)cc1", "note": "(centres undefined)", "AC50": "inactive"}
{"smiles": "CCOc1ccccc1Oc1coc2cc(OC)ccc2c1=O", "AC50": "5.01 µM (active)"}
{"smiles": "COC(=O)c1c(-c2cc(OC)c(OC)c(OC)c2)c2ccnc(OCc3ncccn3)c2c(=O)n1Cc1ccnc(C)c1", "AC50": "inactive"}
{"smiles": "N#CCCSC(=S)[C@H]1CCCC1=N", "AC50": "3.16 µM (active)"}
{"smiles": "Cc1ccc(NC(=O)NNC(=O)Cn2nc(-c3ccccc3)c(-c3ccccc3)c(C#N)c2=O)cc1", "AC50": "inactive"}
{"smiles": "Cc1ccc(C2C(C=Nc3c(C)n(C)n(-c4ccccc4)c3=O)=C(c3ccccc3)Oc3ccccc32)cc1", "note": "(centres undefined)", "AC50": "inactive"}
{"smiles": "COCCn1c(=O)c(C)nc2cnc(N3CCN(C)CC3)nc21", "AC50": "15.8 µM (active)"}
{"smiles": "Cc1c(-c2ccc(O)cc2)nn(-c2ccc(O)cc2)c1-c1ccc(OCCN2CCCCC2)cc1", "AC50": "12.6 µM (active)"}
{"smiles": "CN(C)c1ccc(-c2cncnc2-n2ccnc2)cc1", "AC50": "2.51 µM (active)"}
{"smiles": "Cc1ccc(N(Cc2ccccc2)Cc2ccccc2)cc1", "activity, negative = inhibition": "-24.2% [at 2.29 µM]"}
{"smiles": "O=S(=O)(/N=C(/Nc1ccc(F)cc1F)c1ccc(Cl)cc1)c1ccccc1", "AC50": "inactive"}
{"smiles": "COC(=O)c1scc(C)c1NC(=O)Cc1ccccc1", "AC50": "12.6 µM (active)"}
{"smiles": "COc1ccc2c(Cl)c(-c3nnco3)sc2c1", "AC50": "0.794 µM (active)"}
{"smiles": "CNc1nc(-c2ccc(N(C)C)cc2)nc2ccccc12", "AC50": "0.2 µM (active)"}
{"smiles": "O=C(Nc1cccc(Cl)c1Cl)c1snnc1-c1ccccc1", "AC50": "1.26 µM (active)"}
{"smiles": "C[N+](C)(C)CCCCCC[N+](C)(C)C", "AC50": "inactive"}
{"smiles": "CN(C(=S)NC(=O)c1ccccc1Br)C1CCCCC1", "AC50": "14.1 µM (active)"}
{"smiles": "O=C1C(CCS(=O)c2ccccc2)C(=O)N(c2ccccc2)N1c1ccccc1", "note": "(centres undefined)", "AC50": "inactive"}
{"smiles": "Cc1ccc(NC(=O)c2cc([N+](=O)[O-])ccc2NCc2cccnc2)cc1Cl", "AC50": "0.126 µM (active)"}
